Experimental data published in PubChem BioAssay AID1903 (Southern Research Specialized Biocontainment Screening …, 2009).
Among all 310,000 compounds or so, about 1,200 (0.39%) were called active. The rule behind the calls is not given here. A selection follows. Entries with a potency or affinity are not part of this list.

What follows are molecules tested against Large T antigen (Simian virus 40) (UniProt P03070) (assay: TAg ATPase/helicase activity blockers – biochemical (AID 1903)). Details: SV40 large T antigen ATPase/helicase inhibition assay; at 20 µM; active compounds read high.
Chain of Large T antigen (Simian virus 40) (P03070 whole entry, looked up): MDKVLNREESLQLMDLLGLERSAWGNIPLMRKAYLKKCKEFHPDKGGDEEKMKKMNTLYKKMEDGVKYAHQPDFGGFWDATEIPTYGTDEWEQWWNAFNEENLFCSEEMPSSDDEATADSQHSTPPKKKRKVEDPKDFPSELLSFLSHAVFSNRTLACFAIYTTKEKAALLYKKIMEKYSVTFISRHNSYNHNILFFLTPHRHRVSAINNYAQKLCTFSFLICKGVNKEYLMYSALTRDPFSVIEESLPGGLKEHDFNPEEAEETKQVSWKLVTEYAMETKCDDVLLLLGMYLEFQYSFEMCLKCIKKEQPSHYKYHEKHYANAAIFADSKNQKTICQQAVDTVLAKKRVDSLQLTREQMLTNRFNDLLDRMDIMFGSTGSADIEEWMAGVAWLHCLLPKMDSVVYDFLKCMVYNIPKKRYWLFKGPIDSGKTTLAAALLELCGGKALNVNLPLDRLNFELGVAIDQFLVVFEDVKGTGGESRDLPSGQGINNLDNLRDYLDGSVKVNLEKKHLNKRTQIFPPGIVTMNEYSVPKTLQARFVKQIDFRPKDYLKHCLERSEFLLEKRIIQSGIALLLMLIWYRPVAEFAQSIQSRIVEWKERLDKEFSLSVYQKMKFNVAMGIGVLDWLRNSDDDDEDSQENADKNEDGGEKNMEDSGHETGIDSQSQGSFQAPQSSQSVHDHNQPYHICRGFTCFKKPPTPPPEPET

Row | SMILES | inhibition
1 | O=C(Cn1ccc2ccccc2c1=O)NCC(=O)N1CCN(c2ccccc2F)CC1 | 5.42% (inactive)
2 | CC(=O)Nc1ccccc1OC(C)C(=O)N1CC(C)CC(C)C1 (centres undefined) | 2.89% (inactive)
3 | CCOc1ccc(NC(=O)N2CCC(n3nnc4cc(C)ccc43)CC2)cc1 | -5.9% (inactive)
4 | Cn1c(=O)cc(SCC(=O)Nc2ccccn2)c2ccccc21 | 18.7% (inactive)
5 | COC(=O)c1ccccc1NC(=O)N1CCN(S(C)(=O)=O)CC1 | 5.14% (inactive)
6 | CCNC(=S)N(CCc1ccccc1C)Cc1cc2cc(OC)c(OC)cc2[nH]c1=O | 2.57% (inactive)
7 | COc1ccc(N(CC(=O)NCc2ccc(F)cc2)C(=O)c2snc(C(N)=O)c2N)cc1OC | 5.71% (inactive)
8 | CSc1ccc(C#N)cc1NC(=O)c1cccnc1Cl | 1.02% (inactive)
9 | C/C(=N\NC(=O)Cn1ccc(C(F)(F)F)n1)c1ccc(N2CCOCC2)cc1 | 5.06% (inactive)
10 | COc1cc(/C=N/NC(=O)CCn2c3ccccc3c3ccccc32)ccc1O | 13.3% (inactive)
11 | COc1cc(/C=N\NC(=O)Cn2nnc3ccccc32)cc(OC)c1OC | 4.84% (inactive)
12 | COc1ccc(O)c(/C=N\NC(=O)CCn2nnc3ccccc32)c1 | 9.4% (inactive)
13 | COc1ccc(/C=N/NC(=O)Cn2nnc3ccccc32)cc1OC | 9.9% (inactive)
14 | COc1ccc(/C=N/NC(=O)CCc2c(C)n[nH]c2C)cc1O | 33.9% (inactive)
15 | CCOc1cc(/C=N/NC(=O)CCn2nc(C)cc2C)ccc1O | 33.9% (inactive)
16 | COc1ccc(/C=N/NC(=O)CCn2nc(C)cc2C)cc1O | 32.7% (inactive)
17 | COc1ccc(/C=N/NC(=O)CCc2c(C)n[nH]c2C)cc1OC | 0.79% (inactive)
18 | CC1CCCN(C(=O)N2c3ccccc3Sc3ccccc32)C1 (centres undefined) | 6.24% (inactive)
19 | CCOC(=O)c1c(-c2ccccc2)csc1NC(=O)c1ccc(S(=O)(=O)N2CCOCC2)cc1 | 11.2% (inactive)
20 | C=CCn1c(COc2ccc(Cl)cc2)nnc1SCC(=O)Nc1ccc(S(N)(=O)=O)cc1 | -7.84% (inactive)
21 | COc1cccc2cc(-c3nnc(-c4ccccc4)o3)c(=O)oc12 | 3.9% (inactive)
22 | COC(CN(C)C(C(=O)NC1CCCCC1)c1ccccc1)OC (centres undefined) | -3.44% (inactive)

Row | SMILES | inhibition
23 | Cc1cc(C)cc(NC(=O)Nn2cnnc2)c1 | 14.3% (inactive)
24 | CCCCN(Cc1ccccc1)C(=O)CCN1C(=O)C2C3C=CC(C3)C2C1=O (centres undefined) | 8.63% (inactive)
25 | Cc1cc([N+](=O)[O-])ccc1NC(=O)c1cncc(Br)c1 | 12.5% (inactive)
26 | COC(=O)c1ccc(S(=O)(=O)c2ccc(Cl)cc2)c(N)c1 | 13.4% (inactive)
27 | COC(=O)c1ccc(C(=O)NC2CCSc3ccccc32)cc1 (centres undefined) | 6.81% (inactive)
28 | CC(C)CCN1CCN=C1Nc1ccccc1 | 0.58% (inactive)
29 | Cn1c(SCc2ccc([N+](=O)[O-])cc2)nc2c(c1=O)SCC2 | 3.17% (inactive)
30 | Fc1ccc2nc(N3CCOCC3)sc2c1 | -1.3% (inactive)
31 | c1ccc2sc(N3CCOCC3)nc2c1 | 20.2% (inactive)
32 | Nc1nc2ccc(S(=O)(=O)c3ccc4nc(N)sc4c3)cc2s1 | 10.5% (inactive)
33 | CC(C)c1ccc2nc(N)sc2c1 | 8.35% (inactive)
34 | CC(Sc1nc2c(c(=O)[nH]1)CCCC2)C(=O)Nc1ccccc1C#N (centres undefined) | 6.43% (inactive)
35 | O=C(N/N=C/c1cnc(N2CCOCC2)s1)c1ccccc1 | 11.5% (inactive)
36 | O=C(COc1ccccc1)NCC(=O)NC1=NCCS1 | 3.88% (inactive)
37 | COc1cc(/C=C/C(=O)OCC(=O)N(C)C2CCS(=O)(=O)C2)ccc1OC(F)F (centres undefined) | -1.47% (inactive)
38 | COc1cc(/C=C/C(=O)OCC(=O)NC2CCS(=O)(=O)C2)ccc1O (centres undefined) | 34% (inactive)
39 | Cc1ccc(NC(=O)CN(C)S(=O)(=O)c2ccc3[nH]c(=O)oc3c2)c(C)c1 | 10.9% (inactive)
40 | CC1CC(C)CN(CC(=O)N2CCc3[nH]c4ccccc4c3C2)C1 (centres undefined) | -3.87% (inactive)
41 | Cc1ccc(/C=C2/SC(=S)N(C3CCCCC3)C2=O)o1 | 31.8% (inactive)
42 | O=C1/C(=C\c2ccco2)SC(=S)N1C1CCS(=O)(=O)C1 (centres undefined) | 22.2% (inactive)
43 | O=C1/C(=C/c2ccco2)SC(=S)N1C1CCS(=O)(=O)C1 (centres undefined) | 33.6% (inactive)
44 | Cc1ccc(/C=C2\SC(=S)N(C3CCS(=O)(=O)C3)C2=O)o1 (centres undefined) | 9.87% (inactive)

Row | SMILES | inhibition
45 | COc1ccc(C2C(C(=O)Nc3ccc(OC)c(OC)c3)c3ccccc3C(=O)N2C)cc1 (centres undefined) | 5.35% (inactive)
46 | CCOC(=O)c1ccc(NC(=O)CN2CCN(Cc3ccccc3)CC2)cc1 | -0.24% (inactive)
47 | O=C1NC(=O)/C(=C\c2cn(Cc3ccccc3F)c3ccccc23)N1 | 8.29% (inactive)
48 | C/C(=N\NC(=O)Cc1ccc(F)cc1)c1ccc(O)cc1 | 36.9% (inactive)
49 | COc1ccc(C(=O)N/N=C(\C)Cn2nc([N+](=O)[O-])cc2C)cc1 | 8.1% (inactive)
50 | COc1cc(/C(C)=N/NC(=O)CN2CCN(S(=O)(=O)c3ccc(C)cc3)CC2)ccc1O | 20.9% (inactive)
51 | C/C(=N\NC(=O)CCc1c(C)n[nH]c1C)c1ccc([N+](=O)[O-])cc1 | 3.31% (inactive)
52 | C/C(Cn1nc([N+](=O)[O-])cc1C)=N\NC(=O)c1ccc(C(C)(C)C)cc1 | 9.13% (inactive)
53 | COc1cc(C(=O)N/N=C(\C)c2ccc(NC(=O)Cc3ccccc3)cc2)ccc1O | 37.2% (inactive)
54 | COc1ccc(-c2noc(Cc3ccccc3OC)n2)cc1 | 5.97% (inactive)
55 | CCOc1ccccc1C(=O)NCC(=O)N(C)Cc1cccnc1 | 0.45% (inactive)
56 | CC1CCc2cc(F)ccc2N1C(=O)c1cc2nc(-c3ccco3)cc(C(F)(F)F)n2n1 (centres undefined) | 0.153% (inactive)
57 | O=c1oc2c(-c3cccc(F)c3)cc(O)cc2s1 | 6.75% (inactive)
58 | Cc1ccc(-c2cc(O)cc3sc(=O)oc23)cc1C | 9.82% (inactive)
59 | Cc1cc(NC(=O)CSc2nnc3c(C)cc4ccccc4n23)no1 | 23.4% (inactive)
60 | CCc1cccc(C)c1NC(=O)CCCSc1nc2ccccc2s1 | 3.33% (inactive)
61 | COc1ccc(NCc2nnc(SCC(=O)c3ccc(OC)cc3)n2C)cc1 | 21.2% (inactive)
62 | COc1ccccc1-n1c(CNc2ccc(F)cc2)nnc1SCC(=O)Nc1cc(C)on1 | 25.1% (inactive)
63 | COc1ccc(NCc2nnc(SCC(=O)Nc3ccc(OC)cc3)n2C)cc1 | 9.42% (inactive)
64 | CCOc1ccc(NCc2nnc(SCC(=O)Nc3cc(C)on3)n2-c2ccccc2OC)cc1 | 15.1% (inactive)
